Most compounds without a hit are left out; they make up all but 8.7% or so of the library.
Sfp inh: qHTS Assay for Inhibitors of Bacillus subtilis Sfp phosphopantetheinyl transferase (PPTase). Biochemical Sfp PPTase activity, qHTS. Potency, µM, for inactives: largest response in the series, negative = inhibition, hits mostly inhibitors. AID 1490, 2009. 310,000 compounds, 3.5% hits;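 further: the enzyme is Sfp with the accession as filed and its product quenches rhodamine fluorescence; 0% = enzyme reaction without inhibitor and -100% = no enzyme wells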
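Fluorescence-quenching assay with 15 nM Sfp, 5 uM rhodamine-CoA and 12.5 uM BHQ-2-labelled ybbR peptide in pH 7.6 Hepes/MgCl2 buffer. Enzyme was pre-incubated with compound for 15 min at room temperature. Rate was taken from the 30-min fluorescence change (525/598 nm).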
G9a inh: qHTS Assay for Inhibitors of Histone Lysine Methyltransferase G9a | Histone-lysine N-methyltransferase EHMT2 (Homo sapiens), Q96KQ7 | G9a H3K9 monomethylation, AlphaScreen, 2 h | Potency, µM (titrated, usually from 102 µM), for inactives: top-dose activity, negative = inhibition, hits mostly inhibitors | 350,000 compounds, 8.8% hits; further: on the % scale 0 is the no-effect control and ±100 the full control effect; nearly all actives have a fitted effect of over 75% in size
Target sequence (Q96KQ7 913-1193 limits assumed): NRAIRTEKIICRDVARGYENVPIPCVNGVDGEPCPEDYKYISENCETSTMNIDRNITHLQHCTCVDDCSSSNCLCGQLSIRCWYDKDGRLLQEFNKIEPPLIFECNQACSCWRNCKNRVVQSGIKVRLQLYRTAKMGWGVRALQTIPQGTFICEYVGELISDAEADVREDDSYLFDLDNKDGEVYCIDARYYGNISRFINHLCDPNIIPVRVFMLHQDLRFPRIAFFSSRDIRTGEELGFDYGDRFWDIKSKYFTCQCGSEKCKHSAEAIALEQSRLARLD
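Readings reflect AlphaScreen signal from monomethyl-H3K9 antibody detection. HMT at 20 nM; substrate b-H3K9 500 nM; cofactor SAM 20 uM; 2 h RT reaction; compounds tested as titrations in qHTS with 15 min preincubation.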
ALOX12 inh: Primary qHTS assay for inhibitors of human arachidonate 12S-lipoxygenase (ALOX12): Round 2; 580,000 compounds, 1.1% hits; purified 12hLO, xylenol orange hydroperoxide absorbance; Polyunsaturated fatty acid lipoxygenase ALOX12 (Homo sapiens), P18054; Potency, µM (top dose mostly 108 µM), for inactives: at the top dose activity change, negative = inhibition, hits mostly inhibitors; further: on the % scale 0 is the no-effect control and ±100 the full control effect
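Hydroperoxide product was detected by ferrous iron/xylenol orange as the 573 to 405 nm absorbance ratio. Arachidonic acid at 40 uM (final) was turned over for 30 min at room temperature by 150 nM human 12hLO, pH 7.0 Hepes buffer, after 15 min compound preincubation.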
JMJD2A Tudor inh: qHTS Assay for Inhibitors of JMJD2A-Tudor Domain. Lysine-specific demethylase 4A (Homo sapiens), O75164. AlphaScreen JMJD2A-Tudor / H3K4me3 peptide binding. Potency, µM (titrated, usually from 114 µM), for inactives: top-dose activity change, negative = inhibition, hits mostly inhibitors. 390,000 compounds, 4.4% hits; further: on the % scale 0 is the no-effect control and ±100 the full control effect; nearly all actives have a fitted effect of over 50% in size
HP1b binding inh: HTS for Inhibitors of HP1-beta Chromodomain Interactions with Methylated Histone Tails; AlphaScreen HP1-beta / biotin-H3K9me3 peptide binding; Potency, µM (top dose mostly 114 µM), without a hit: top-dose activity change, negative = inhibition, actives largely listed as inhibitors; 390,000 compounds, 0.56% hits; further: nearly all actives have a fitted effect of over 70% in size
Target sequence (P83916 whole entry, looked up): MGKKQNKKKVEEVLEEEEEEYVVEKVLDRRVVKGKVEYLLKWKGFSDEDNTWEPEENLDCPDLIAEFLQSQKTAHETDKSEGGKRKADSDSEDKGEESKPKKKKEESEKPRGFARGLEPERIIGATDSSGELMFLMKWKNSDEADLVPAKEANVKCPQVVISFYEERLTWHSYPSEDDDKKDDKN
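Compound inhibition of the preformed complex between 50 nM HP1-beta and 50 nM biotinylated H3K9me3 peptide was read by AlphaScreen. Buffer was PBS pH 7.4 with 0.01% Tween-20. Incubations ran 30 min at room temperature, with 10 ug/mL donor/acceptor beads.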
BAZ2B block: qHTS Assay for Inhibitors of BAZ2B. Bromodomain adjacent to zinc finger domain protein 2B (Homo sapiens), Q9UIF8. AlphaScreen BAZ2B-H3K14Ac peptide displacement. Potency, µM (highest dose often 114 µM), without a hit: at the highest dose activity change, negative = inhibition, usual class: inhibitors. 360,000 compounds, 4.4% hits; further: on the % scale 0 is the no-effect control and ±100 the full control effect; nearly all actives have a fitted effect of over 60% in size
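Complex of BAZ2B and biotin-H3K14Ac (50 nM apiece) forms over 30 min at RT, then faces library compounds up to 110 uM for another 30 min; AlphaScreen beads added, 20 min dark incubation, luminescence read.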
Starred values were filed as active, the others as inactive; ? = inconclusive; · = no result shown; ! = repeats disagree; [ ] = another dose, or the depositor's remark. The call rests on the fitted dose curve; in most records, active means well fitted curve in the direction sought with a large enough effect; inconclusive means small, poorly fitted or top-dose-only effect, or another doubt; inactive means no such curve, though single readings can be large; an effect the other way counts as inactive or inconclusive. Potency means the concentration at half of the fitted maximal effect.

SMILES | Sfp inh | G9a inh | ALOX12 inh | JMJD2A Tudor inh | HP1b binding inh | BAZ2B block
NS(=O)(=O)c1ccc(NC(=O)CSc2ccccn2)cc1 | 79µM* | -48%[59 µM] | 0% | -1% | 32% | 2%
O=C(c1ccncc1)N1CCC(Cc2nc(-c3ccccc3)n[nH]2)CC1 | · | · | 33% | · | · | ·
O=C(N/N=C/c1ccc(Cl)cc1Cl)c1cccc(F)c1 | 20µM* | 48%[12.7 µM] | 13% | -2% | 11% | 6%
O=C(CSc1nnc(-c2ccccc2Br)o1)N1CCOCC1 | 3% | 16% | 6% | -8% | 8% | 6%
Cc1ccc(C(=O)/C=C/c2c[nH]c3ccccc23)cc1 | -14% | 3%[12.7 µM] | ? | -16% | 30% | ?
Cc1cc2oc(=O)cc(CN3CCCC3)c2cc1Cl | · | · | 6.3µM* | · | · | ·
COc1ccc(C2C(C(=O)c3sc(C)nc3C)=C(O)C(=O)N2CCN(C)C)cc1 (configuration not stated) | 17% | -7%[12.7 µM] | ? | 15% | 29% | 11%
O=C(N[C@H]1CCN2C(=O)c3cc(-c4ccccc4)ccc3NC(=O)[C@H]12)c1cnccn1 | · | · | 4%[176 µM] | · | · | ·
O=C1C(=O)N(C2CCCC2)C(=O)N1Cc1ncc(-c2ccc(Cl)cc2)o1 | · | · | -13% | · | · | ·
CC1(C)C2CC=C(/C=N/NC(=S)Nc3ccc(SC(F)F)cc3)C1C2 (configuration not stated) | · | · | 32µM* | · | · | ·
CCCc1ccc(C2Sc3ccccc3NC3=C2C(=O)c2ccccc23)cc1 (configuration not stated) | · | 7.9µM* | -27% | 16µM* | ? | 10µM*
COC(=O)c1ccc(CSc2ccc3nnc(-c4ccc(F)cc4)n3n2)o1 | -10% | -12% | -4% | -19% | 28% | ·
COc1cc(Nc2nc(N)c(C(=O)c3cc(C)ccc3C)s2)cc(OC)c1 | · | · | -7% | · | · | ·
Cc1cc(C)nc(SCC(=O)Nc2ccc(N3CCOCC3)cc2)n1 | 6% | 11µM* | ? | -8% | 51% | -5%
COc1ccc(CN(C)CC(=O)Nc2sc3c(c2C#N)CCC3)cc1OC | 7% | ? | 5% | -24% | 15% | ?
Cc1ccc2[nH]c(=O)c(C(c3nnnn3C(C)(C)C)N(Cc3ccco3)CC3CCCO3)cc2c1 (configuration not stated) | ? | -36% | 25% | -26% | 14% | 11%
Cc1ccccc1Nc1nnc(-c2ccc(C)c(S(=O)(=O)NCCO)c2)c2ccccc12 | · | · | 3% | · | · | ·
O=C(O)CSC1=NC(=Nc2ccc(Cl)cc2)C2(CCCCC2)N1c1cccc(C(=O)O)c1 | -13% | 4.5µM* | ? | 22µM* | ? | ?
CC1=C(/C=C/C(C)=C\C=C\C(C)=C\C(=O)O)C(C)(C)CCC1 | 13% | 22µM*! | -2%[12.5 µM] | · | · | ·
CC(=O)Nc1ccc(NC(=O)CC2Nc3cccc4cccc(c34)NC2=O)cc1 (configuration not stated) | -12% | 18%[12.7 µM] | -7% | -8% | 9% | -30%
COc1ccc(Cc2nc3ccccc3n2CC(=O)N/N=C/c2ccc(C)cc2O)cc1OC | 1% | ? | -11% | ? | 19% | 56µM*
Cc1ccccc1NC(=O)COc1coc(CN2CCCc3ccccc32)cc1=O | · | 50µM* | ? | ? | 6% | 50µM*
CC1=C[C@@H](CNC(=O)C2CC2)[C@H](C(C)C)C[C@H]1Cc1nnc(-c2ccccc2F)o1 | · | · | 10%[176 µM] | · | · | ·
CCCc1nnc2sc(-c3ccc(OC)cc3)nn12 | · | · | 19% | · | · | ·
COc1ccc(OCCC(=O)Nc2cccc3cccnc23)cc1 | · | · | -1% | · | · | ·
Cc1ccc2nc(-c3ccc(C)o3)c(NC3CCCC3)n2c1 | · | · | · | ? | 8% | ·
C=CCn1c(Cc2cccc3ccccc23)n[nH]c1=S | 5% | 2.2µM* | -27% | 50µM* | -7% | -24%

Source: PubChem (National Center for Advancing Translational Sciences (NCATS))
